# Data taken from ChEMBL document CHEMBL3988442, “University of Dundee, Small-Polar-MMV Screening Library” (2021).
# In all, about 48,000 compounds went through this assay and about 13,000 (27%) showed an effect of 50% or more. Some of the results follow.
# Tested on: Wolbachia pipientis
# Experiment: Anti-Wolbachia Cell-Based Screen
# Assay type: functional
# Set-up: scale not given: in the data most compounds retested in dose-response had high values
# Settings: 5 µM
row,SMILES,Percent Effect
1,O=S(=O)(Cc1ccccc1)NCc1ccco1,0.9463%
2,CCS(=O)(=O)N1CCC2(CC1)COC(COc1cccnc1)C2.O=C(O)C(F)(F)F (stereo not drawn),0.5823%
3,C[C@@H]1CN(C(=O)c2ccncc2)CC[C@@]1(O)C1CCOCC1,-11.61%
4,Cc1ccc(C(=O)N2C[C@@H]3CCN(c4cccnc4)C[C@@H]3C2)cn1.O=C(O)C(F)(F)F,4.1%
5,COc1ccc(Cl)cc1-n1c(COC(C)C)n[nH]c1=O,9.918%
6,CCn1nc(CC(C)C)cc1C(=O)N1CCC(n2cnnc2)CC1,19.79%
7,COc1cc(N2CCC3(CC2)CNC(=O)CO3)ncn1,115.6%
8,COCc1nc(CN2CC(C)(c3ccccc3)CCC2=O)no1 (stereo not drawn),5.849%
9,CCOC(=O)[C@]12CCCN(Cc3nccs3)C[C@H]1CN(S(C)(=O)=O)C2.O=C(O)C(F)(F)F,-4.113%
10,Cn1cc(CN2C[C@@H]3COC[C@]3(C(=O)N3CCCO3)C2)cn1,-0.6058%
11,COc1c(C2CCCN2C(=O)c2ccoc2)c(C)nn1C (stereo not drawn),3.459%
12,CCc1ccccc1NC(=O)C1CN(C(C)=O)C1,6.296%
13,c1cnnc(N2CCCC2CNCCc2cccs2)c1 (stereo not drawn),5.045%
14,CCNS(=O)(=O)c1ccc(C)c(C(=O)N(C)Cc2ccco2)c1,-0.5279%
15,Cc1cc(C(=O)N2CCOC(c3nc(C)n[nH]3)C2)[nH]n1 (stereo not drawn),-1.43%
16,NC(=O)NC(CC(=O)NCCc1ccc(F)cc1)c1ccccc1 (stereo not drawn),2.194%
17,COCCN1CCN(C(=O)c2ccc(C)cc2F)[C@H]2CS(=O)(=O)C[C@H]21,8.657%
18,CC1(C)CCC(C(=O)N2CCCO2)c2ccccc21 (stereo not drawn),6.18%
19,CCC(C)NC(=O)c1ccc(NC(=O)CCCn2cncn2)c(C)c1 (stereo not drawn),-0.8579%
20,Cc1noc(C)c1C(=O)N1CCC(c2[nH]ncc2S(C)(=O)=O)C1 (stereo not drawn),95.01%
21,Cc1cccc(COc2ccc(C(C)NS(N)(=O)=O)cc2)c1 (stereo not drawn),134.5%
22,COc1ccc(C(=O)N2CCCC(n3cncn3)C2)nn1 (stereo not drawn),89.87%
23,Cc1nnc(Cn2cc(I)cc(C)c2=O)o1,62.5%
24,Cc1cc(-c2ccccc2C(=O)O)nc(C2CCCN2S(C)(=O)=O)n1 (stereo not drawn),105.2%
25,CN(CCn1cccn1)C1CCCN(Cc2noc(C3CC3)n2)C1 (stereo not drawn),100.3%
26,Cn1c(CN2CCOCC2)cc(=O)c(O)c1CN1CCCC1,100.1%

row,SMILES,Percent Effect
1,COCCOCCNC(=O)C(C)Oc1ccccc1C(F)(F)F (stereo not drawn),0.2325%
2,CC(NCc1ccncc1)c1cc(F)ccc1N1CCN(C)CC1 (stereo not drawn),-0.924%
3,COCc1ccc(C(=O)N2CCC(Oc3ccccc3)(C(=O)O)CC2)o1,-4.026%
4,CN1CCOCC12CCN(Cc1ccoc1)CC2.O=C(O)C(F)(F)F.O=C(O)C(F)(F)F,109%
5,COc1c(C)cnc(CN2CCC(N(C)C(C)C(N)=O)CC2)c1C (stereo not drawn),-8.935%
6,CC(C)(CO)CCCNC(=O)NC1(c2ccccc2F)CC1,114.3%
7,CC(=O)N1CCC(C(=O)N2CCC(=Cc3cccc(F)c3)CC2)CC1,0.4533%
8,N#Cc1cccnc1N1CCCN(C(=O)CCc2cccs2)CC1,-1.405%
9,O=C(NCc1ccccc1)[C@@H]1Cc2[nH]cnc2CN1CC1CC1,2.59%
10,CC(C)[C@@H](CO)Nc1cc(-c2cn[nH]c2)ncn1,127.6%
11,COc1cc(CNCc2c(C)nn(C)c2N(C)C)ccn1,-5.351%
12,Cc1nn(CCC(=O)NC(C(=O)O)c2c(C)n[nH]c2C)c(C)c1C (stereo not drawn),9.182%
13,Cc1cc(CNC(=O)NC(C)c2ccc(N3CCOCC3)cc2)no1 (stereo not drawn),1.457%
14,O=C(Nc1ccc2c(c1)OCO2)N1CCN(CCn2cccn2)CC1,14.77%
15,Cc1cccc(NS(=O)(=O)c2ccc(C#N)nc2)c1C#N,-1.647%
16,O=C1CCC2(CCN(Cc3ccoc3)CC2)N1OCc1ccccc1F,-6.682%
17,Cc1ccsc1C(=O)NCc1cccnc1N(C)CCc1ccccn1,-9.716%
18,N[C@H]1CC[C@@H](Nc2nccc(CCC(F)(F)F)n2)CC1,2.361%
19,CC1(C)OCC2(CO1)CN(C(=O)c1ccccc1Br)C2,-7.61%
20,CC(C)N(CCO)C(=O)C1CCC(=O)N(Cc2ccc(Cl)cc2)C1 (stereo not drawn),0.7255%
21,Cn1ccc(C2CCCCN2C(=O)c2cccc(Cn3cccn3)c2)n1 (stereo not drawn),-10.23%
22,O=C(NC1CCCN(CCCc2ccccc2)C1)c1ccncc1 (stereo not drawn),84.08%
23,CCc1nc(C2CCCN(C(=O)c3cccc(Cl)c3)C2)no1 (stereo not drawn),126.3%
24,CCN(C)Cc1n[nH]c(=O)n1-c1cc(F)ccc1C,106.9%
25,Cc1csc(N2CCN(C(=O)c3cc(C4CC4)[nH]n3)CC2)n1,-15.84%
26,Cc1nc(CCNC(=O)NCc2ccc(N(C)C)nc2)cs1,2.776%

row,SMILES,Percent Effect
1,O=C(NCCn1ccnc1)N1CCCC1c1ccsc1 (stereo not drawn),8.592%
2,Cc1ccc(CNC(=O)CN2CCCC(Cn3cncn3)C2)s1 (stereo not drawn),2.763%
3,Cc1nc(S(=O)(=O)CCn2cccn2)n(C2CCCCC2)c1C,-17.58%
4,Cc1n[nH]cc1CNC1CCN(c2ccccc2)CC1.Cl,-14.69%
5,COCCCNC(=O)Cc1cc(-c2ccc3c(c2)OCO3)on1,2.22%
6,O=C(c1ccc(OCC2CC2)nc1)N1CCCC(n2cncn2)C1 (stereo not drawn),-8.592%
7,Cc1nc2ncccn2c1C(=O)N1CCc2[nH]cnc2C1,16.62%
8,Cc1noc([C@@H]2C[C@H](NC(=O)C3CCCCC3)CN2C)n1,-5.582%
9,N#Cc1nccnc1N1CCC(OCCCc2ccccc2)C1 (stereo not drawn),1.367%
10,COCC(O)CN(C)C(=O)NC1CCN(Cc2ccccn2)CC1 (stereo not drawn),9.175%
11,O=C(N1CCCC1)N1CCN(c2ccc(Cl)nn2)C(=O)C1,104%
12,COc1cc(CNCc2ccnc(N3CCOCC3)c2)cc(Cl)c1OC,-1.055%
13,CCC(CC)c1cc(CNC(=O)N2CCCN(C(C)=O)CC2)on1,-7.46%
14,O=c1ccc(-n2ccnc2)nn1CCNS(=O)(=O)c1ccccc1Cl,-3.668%
15,COCC(C)NC(=O)c1nnn(-c2ccc(OC)cc2)n1 (stereo not drawn),5.009%
16,CSC(C)C(=O)N1CCN(CC(C)(C)O)CC1 (stereo not drawn),-3.379%
17,Cc1cc(CNC(=O)c2cccs2)ccc1S(C)(=O)=O,-1.482%
18,COc1cc(NC(=O)CCn2nc(-c3cccs3)oc2=O)cc(OC)c1,106.6%
19,CCC1CCCCN1C(=O)Cn1nc(-c2ccc(C)o2)cc(N)c1=O (stereo not drawn),125.9%
20,COC1CCN(CCNc2ncc(Br)cc2C)CC1,16.05%
21,CC(C)CS(=O)(=O)N1CCC2(CC1)CCn1c(-c3cnn(C)c3)cnc12,2.953%
22,Nc1cc(C(=O)NCC2CCN(CCc3ccccc3)C2)ccn1 (stereo not drawn),-3.918%
23,CC(CNC(=O)NCc1ccco1)CC1(C)OCCO1 (stereo not drawn),3.835%
24,Cc1nc(CCCNC(=O)Nc2ccc(F)cc2F)n[nH]1,105.4%
25,CC(Cc1cnccn1)NC(=O)c1cccc(CC2CCNCC2)c1 (stereo not drawn),-6.406%
26,Cc1cc(N(Cc2ccccn2)C2CC2)n2nc(C(F)(F)F)nc2n1,23.9%

row,SMILES,Percent Effect
1,CCN(Cc1ccc(-c2ccccn2)cc1)C1CCS(=O)(=O)C1 (stereo not drawn),-8.377%
2,CC(=O)N1CCN(C(=O)NCc2ccccc2Cn2ccnc2)CC1,-14.94%
3,CCN1CC(C)(C)CN(C(=O)CCc2ccccc2)CC1=O,98.77%
4,CC(C)(C)c1nnc2n1C(C(=O)N1CCN(c3ncccn3)CC1)CC2 (stereo not drawn),115.5%
5,COc1cc(F)c(S(=O)(=O)NCc2ccnc(N(C)C)n2)cc1OC,0.6803%
6,c1cnn(CCNCCCOc2ccc3c(c2)OCO3)c1,-9.966%
7,CC(C)OC(C)c1nnc(SCC(=O)O)n1-c1ccc(F)cc1F (stereo not drawn),15.24%
8,N#Cc1ccc(NCC(=O)Nc2ncn(Cc3cccnc3)n2)cc1,2.258%
9,CN(C)[C@@H]1CO[C@H](CNC(=O)Nc2ccccc2)[C@H]1O,-15.17%
10,Cn1cc(C(=O)N2C[C@H]3C[C@H](Oc4ccccc4)C[C@H]3C2)cn1,96.44%
11,CCS(=O)(=O)N1CCC2(CN(Cc3ccc(C)o3)C2)C1,-24.8%
12,Cc1cccc(OC2CN(C(=O)c3cnn(C)c3)C2)c1,-4.108%
13,COCCN1C(=O)C[C@@H]2[C@H]1CCN2C(=O)COc1ccccc1,-17.47%
14,O=C(CCCOc1ccc(F)cc1)N1CCCC(n2cccn2)C1 (stereo not drawn),-3.272%
15,CN(C)C(=O)c1cc2c(nc1NCC1CC1)CCN(CC1CC1)CC2,87.77%
16,CC(c1ccncn1)N(C)S(=O)(=O)NCc1ccccc1 (stereo not drawn),110.9%
17,Cn1ccnc1CN1CCN(CC(O)c2ccc(F)cc2)CC1 (stereo not drawn),154.5%
18,Cc1cnn(-c2ccc(C(=O)N3CCCC(n4ccnc4C)C3)cc2)c1 (stereo not drawn),110%
19,COc1ccc(-c2noc([C@@H]3C[C@@H](O)CN3C3CCCCC3)n2)cc1,-13.77%
20,Cc1[nH]c2ccccc2c1CCNc1ncnc2c1CCNCC2,-9.659%
21,CC(=O)NC(Cc1c[nH]c2cc(F)ccc12)C(=O)Nc1cnn(C)c1 (stereo not drawn),-8.595%
22,CN(Cc1nc(C2CC2)no1)C1CCS(=O)(=O)C1 (stereo not drawn),-44.33%
23,N#Cc1ccc(F)c(CN2CCCC2Cn2cccn2)c1 (stereo not drawn),-3.171%
24,Fc1ccccc1CN1C[C@@H]2CN(Cc3cccnc3)CCO[C@@H]2C1.O=C(O)C(F)(F)F.O=C(O)C(F)(F)F.O=C(O)C(F)(F)F,0.8548%
25,Cc1ncccc1Oc1nccnc1C1CCCN(C(C)C)C1 (stereo not drawn),134.2%
